Reference: the supplement of paper PMC12669032
A number with no mark means an inactive call.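 The calls were made as follows: active = AUC reduced over 20% with Padj below 0.05 in at least 2 of 3 replicates; inactive = otherwise.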

Experiments:
Test in all cases: growth AUC relative to DMSO control (median of replicates) (fraction); higher = more growth (less inhibition), active = hit call of the paper
Conditions in all cases: 20 µM; 24 h
Coprococcus comes = system: Coprococcus comes
Procedure, shortened: (§1)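 Area under the growth curve was normalised to the plate median of solvent-only wells, or to row and column medians on the industrial chemical plate. Growth curves came from anaerobic gut bacterial monocultures in mGAM at 37 °C, seeded at OD600 0.05 with 20 µM compound (1% DMSO), and read at OD600 hourly for 24 h with the minimum OD set to 0. The value is the median of three biological replicates grown on separate days.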

Escherichia coli ED1a = system: Escherichia coli ED1a
Procedure, shortened: as §1

Escherichia coli IAI1 = system: Escherichia coli IAI1
Procedure, shortened: as §1

Eubacterium rectale = system: Eubacterium rectale
Procedure, shortened: as §1

[1] = system: Fusobacterium nucleatum subsp. animalis
Procedure, shortened: as §1

Lactobacillus gasseri = system: Lactobacillus gasseri
Procedure, shortened: as §1

Lactobacillus paracasei = system: Lactobacillus paracasei
Procedure, shortened: as §1

Odoribacter splanchnicus = system: Odoribacter splanchnicus
Procedure, shortened: as §1

[2] = system: Parabacteroides distasonis
Procedure, shortened: as §1

Parabacteroides merdae = system: Parabacteroides merdae
Procedure, shortened: as §1

Roseburia intestinalis = system: Roseburia intestinalis
Procedure, shortened: as §1

Streptococcus salivarius = system: Streptococcus salivarius
Procedure, shortened: as §1

Compound	growth AUC (Coprococcus comes)	growth AUC (Escherichia coli ED1a)	growth AUC (Escherichia coli IAI1)	growth AUC (Eubacterium rectale)	growth AUC [1]	growth AUC (Lactobacillus gasseri)	growth AUC (Lactobacillus paracasei)	growth AUC (Odoribacter splanchnicus)	growth AUC [2]	growth AUC (Parabacteroides merdae)	growth AUC (Roseburia intestinalis)	growth AUC (Streptococcus salivarius)
CCCN(CCOc1c(Cl)cc(Cl)cc1Cl)C(N)=O	1	1.01	0.985	1	0.935	0.946	0.851	0.978	0.949	0.977	0.939	0.972
COC(=O)c1ccc(I)cc1S(=O)(=O)[N-]C(=O)Nc1nc(C)nc(OC)n1.[Na+]	0.947	1.02	0.948	1.07	1.14	0.919	0.969	1.07	0.95	1.01	0.934	0.948
CCC/C(=N\OCC)C1=C(O)CC(C2CCCSC2)CC1=O (stereo not given)	1.03	0.988	1.01	1.14	1.03	0.907	0.986	1.01	0.81	1.04	0.937	0.974
CCc1cccc(C)c1N(COC(C)C)C(=O)CCl	1.03	1.05	1.01	1.04	0.961	0.99	1.07	1.1	1.04	0.982	1.01	1.01
COc1cc(OC)nc(Sc2cccc3c2C(=O)OC3C)n1 (stereo not given)	1	0.984	0.999	1.02	0.965	1.06	1	1.09	0.904	0.968	0.988	0.977
O.O=C(Nc1ccc(Cl)c(Cl)c1)Nc1cc(Cl)ccc1Oc1ccc(Cl)cc1S(=O)(=O)[O-].[Na+]	0.823	1.06	1.03	0.886	0.691	0.0949 (active)	0.906	0.0102 (active)	0.494 (active)	0.861	0.792 (active)	0.478 (active)
Cc1cc(CC(C)CC(C)(C)C)n(O)c(=O)c1.NCCO (stereo not given)	0.995	1.04	1	0.788	1.02	0.971	1.01	0.997	1	1.03	0.995	1.02
NC(=O)Cc1cccc2ccccc12	1.04	0.99	1.01	0.994	1.06	1.04	1.01	0.992	1.01	1.01	1.05	1.05
CCCCCCCCc1c(CC)nc2ncnn2c1N	1.01	0.986	0.978	0.988	1.04	0.904	0.931	0.989	0.946	0.964	0.948	0.985
CCCCC(CC)CN1C(=O)C2C(C1=O)[C@H]1C=C[C@@H]2C1 (mixture of isomers)	1.03	1.01	1.03	0.93	1.01	1.06	1.04	1.03	0.79 (active)	0.977	1.07	1
CCCCCCCCSCCO	0.974	0.955	0.936	1.04	0.902	0.94	0.93	1.03	0.915	0.966	0.944	0.959
CCCCCCCCCCCC[N+](C)(C)Cc1ccc(CC)cc1.[Cl-]	0.374 (active)	0.981	0.945	0.863	0.902	0.651 (active)	0.708	0.973	0.671 (active)	0.708 (active)	0.0285 (active)	1.03
CCC([O-])=C1C(=O)CC(C(=O)[O-])CC1=O.[Ca+2] (stereo not given)	0.957	1	0.972	1.13	1.11	1.06	0.91	0.976	0.993	0.996	1.12	0.917
COC(=O)c1ccccc1S(=O)(=O)NC(=O)Nc1nc(OC(F)F)cc(OC(F)F)n1	1	1.02	1.01	0.964	0.957	1.19	1.04	0.99	1.04	1	1.01	0.994
CCNc1nc(NC(C)(C)C)[nH]c(=O)n1	0.988	1.02	0.987	1.03	0.99	0.899	1.04	0.948	1.01	0.994	1.03	1.03
CCc1cccc(C)c1NC(=O)C(=O)O	0.985	1.02	1	0.989	0.981	0.916	0.969	0.998	0.982	1.03	0.953	0.994
CCc1ccc(C(c2ccc(CC)cc2)C(Cl)Cl)cc1	1.04	1.02	1.01	0.935	0.939	0.938	0.996	1	0.976	0.882	1	0.963
O=C(O)COc1cc(N2C(=O)C3=C(CCCC3)C2=O)c(F)cc1Cl	1.01	1.01	1	1.03	1.02	0.967	1.05	1.03	1.03	1.04	0.987	0.977
Oc1ccc2nc(-c3cscn3)[nH]c2c1	0.994	0.988	0.974	1.01	0.975	0.869	0.997	1.01	1.02	0.958	1.03	1.07
CS(=O)(=O)c1ccc(C(=O)C2C(=O)C(O)CC(O)C2=O)c(Cl)c1COCC(F)(F)F (stereo not given)	1	0.988	0.972	0.798	1.02	1.02	0.987	0.98	1.03	0.998	1.03	1.03
CN(C)C(=O)c1cccnc1S(N)(=O)=O	1.03	1.05	1.04	1.02	1.02	1.06	1.04	1.02	1.01	1	1.03	0.978
Cc1cc(C)cc(O)c1	1.02	0.953	0.984	0.95	0.923	1.01	0.958	0.988	1.01	0.988	1.03	1.03
CCOC(=O)c1ccc(O)cc1	1	0.974	0.969	1.07	1.05	0.822	0.978	0.988	0.893	0.976	0.888	1.01
COC(=O)CC(NC(=O)[C@@H](NC(=O)OC(C)C)C(C)C)c1ccc(Cl)cc1 (stereo not given in full)	0.954	1.02	0.986	0.993	1.11	1.01	0.992	0.87	0.954	1.01	0.975	0.953
CCCCCC(C)OC(=O)COc1ccc(Cl)c2cccnc12 (stereo not given)	0.795 (active)	0.933	0.989	0.177 (active)	1.01	0.865	0.925	1	0.741 (active)	0.943	0.931	0.877
